Screening results as filed in PubChem.
ssDAF-12 act: S. stercoralis DAF-12 activation, primary screen. HEK293 ssDAF-12/GRIP1 lit1-tk-luc reporter, luminescence; % of 3 µM dafachronic acid response. activation, % at 6.8 µM. actives 1% (n = 370,000). AID 652126;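 active = activation above the mean over all tested compounds plus 3 SD, cut at about 0.9% in these data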;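 note: 0% = DMSO-only wells and 100% = 3 µM delta7-dafachronic acid wells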
DAX1 inh-1: inhibitors of DAX1 repression of SF-1 activated StAR promoter | HEK293T StAR-luciferase reporter, SF-1/DAX-1 repression relief | inhibition, % at 6.8 µM | actives 1.1% (n = 370,000);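 active = inhibition above the mean over all tested compounds plus 3 SD, cut at about 3.6% in these data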;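 note: 0% = DAX-1 cells with DMSO and 100% = cells lacking DAX-1 with DMSO; higher inhibition means more luminescence from relief of DAX-1 repression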
DAX1 inh-2: inhibitors of human orphan nuclear receptor DAX1 (NR0B1); actives 0.99% (n = 340,000); HEK293 Gal4-DAX1 luciferase reporter, luminescence; inhibition, % at 6.75 µM; P51843;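 active = inhibition above the mean over all tested compounds plus 3 SD, cut at about 4.2% in these data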;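 note: 0% = DAX1-transfected cells with DMSO and 100% = empty-vector control cells with DMSO; inhibition shows as a rise in luminescence from relieved DAX1 repression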
NR1D1 modulator: Rev-erb alpha (human) modulation | P20393 | Rev-erbα–FITC-DNA binding, fluorescence polarization, 90 min | activity, % at 10 µM | actives 0.79% (n = 370,000) | AID 1259318;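 active = activity above about 14%, limit read from the data; passing the limit was not always enough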;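 note: 0% = DMSO wells with 35 nM protein and 100% = DMSO wells with 750 nM protein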
Target sequence (P20393 whole entry, looked up): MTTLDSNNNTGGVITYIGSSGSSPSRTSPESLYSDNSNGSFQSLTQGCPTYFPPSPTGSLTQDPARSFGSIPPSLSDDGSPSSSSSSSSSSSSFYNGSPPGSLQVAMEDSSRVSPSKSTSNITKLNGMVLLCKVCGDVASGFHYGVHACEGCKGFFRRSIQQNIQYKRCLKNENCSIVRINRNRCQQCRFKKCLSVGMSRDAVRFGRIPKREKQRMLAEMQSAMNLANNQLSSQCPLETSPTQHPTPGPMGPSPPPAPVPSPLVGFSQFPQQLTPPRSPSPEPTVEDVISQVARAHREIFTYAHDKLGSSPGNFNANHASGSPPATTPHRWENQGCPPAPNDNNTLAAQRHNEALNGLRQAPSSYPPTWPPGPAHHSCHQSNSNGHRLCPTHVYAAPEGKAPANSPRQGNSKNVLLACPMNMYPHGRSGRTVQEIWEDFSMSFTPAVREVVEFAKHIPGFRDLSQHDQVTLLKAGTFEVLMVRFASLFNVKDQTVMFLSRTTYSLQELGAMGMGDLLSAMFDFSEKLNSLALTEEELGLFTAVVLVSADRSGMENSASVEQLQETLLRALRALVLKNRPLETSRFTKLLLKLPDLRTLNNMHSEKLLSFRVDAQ
hgDAF-12 ag: activates the H. glycines DAF-12 receptor ligand-binding domain. HEK293 GAL4-hgDAF12 UAS-luciferase reporter, agonist luminescence; normalized to butyrate control. actives 1.8% (n = 370,000). activation, % at 6.8 µM;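 active = activation above a cutoff set at the mean of all screened compounds plus 3 SD, cut at about 10% in these data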;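 note: 0% = DMSO wells and 100% = sodium butyrate wells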
hcDAF12 agonist: activators of H. contortus DAF-12 nuclear receptor | HEK293 hcDAF-12 lit1-tk-luc reporter, luminescence; 0% DMSO, 100% Δ7-dafachronic acid | activation, % at 6.8 µM | actives 1.4% (n = 370,000) | AID 652067;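 active = activation above the mean of all tested compounds plus 3 SD, cut at about 5.5% in these data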;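 note: 100% = response to 3 µM Δ7-dafachronic acid high control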
LXRb hcDAF ctr: counter-screen for hcDAF-12 agonists: agonists of human LXR-beta; 3,400 tested, under 10 active; HEK293 Gal4-LXR tk-luc reporter, luminescence, 24 h; normalized: DMSO 0%, positive control 100%; AID 743027; shares compounds with hcDAF12 agonist; activation, % at 6.8 µM;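 active = mean percent activation of the reporter above a cutoff set as the average over tested compounds plus their standard deviation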
hcDAF12 ag: hcDAF-12 agonism, confirmation assay; shares compounds with hcDAF12 agonist; HEK293 hcDAF-12 lit1-tk-luc reporter, luminescence; % of Δ7-dafachronic acid response; activation, % at 6.8 µM; actives 61% (n = 3,400); AID 743032;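 active = mean activation across triplicate tests above the threshold derived from the earlier primary screen, cut at about 5.5% in these data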;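 note: 0% = DMSO only wells and 100% = 3 µM Δ7-dafachronic acid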
hgDAF12 conf: hgDAF-12 agonism, confirmation assay; shares compounds with hgDAF-12 ag; HEK293 GAL4-hgDAF12 luciferase reporter, agonist mode; percent of butyrate response; activation, % at 6.8 µM; actives 80% (n = 3,300);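 active = mean activation over triplicate wells above the hit cutoff derived from the earlier primary screen, cut at about 11% in these data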;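 note: 0% = DMSO low control and 100% = 2 mM sodium butyrate high control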
LXR ag 2: LXR-beta agonism as DAF-12 counter-screen | shares compounds with hgDAF-12 ag | HEK293 Gal4-LXR luciferase reporter, 24 h | activation, % at 6.8 µM | 3,300 tested, under 10 active | AID 743051;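 active = mean activation of the triplicate above a set limit carried over from the primary screen, none filed active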
* marks the source's active call; other numbers are inactive results; . = no result given. This is a sample that favours compounds with a hit; in the whole collection about 4.8% have one here.

SMILES	ssDAF-12 act	DAX1 inh-1	DAX1 inh-2	NR1D1 modulator	hgDAF-12 ag	hcDAF12 agonist	LXRb hcDAF ctr	hcDAF12 ag	hgDAF12 conf	LXR ag 2
CC(=O)Nc1cccc(-c2cc3c(c4c2ccn4C)C2CCC3O2)c1 (stereo not given)	-2	-1	.	-8	-1	2	.	.	.	.
COc1ccc(NC(=O)c2cc3ccccc3cc2OC)cc1	3.2*	2	4	4	15*	12*	1	12*	17*	1
Clc1nc2ccccc2cc1/C=N/Nc1nc2ccccc2[nH]1	1.7*	2	0	0	14*	9.3*	1	14*	17*	1
CN(C)CCCNC(=O)c1c(N)[nH]c(C(=O)c2ccc(Br)cc2)c1-c1ccc(Br)cc1	-1	3	.	5	0	0	.	.	.	.
[O-][n+]1c(/C=C/c2ccccc2)ccc2ccccc21	1.5*	2	7.2*	-5	14*	13*	1	8.6*	21*	1
O=C(/C=C/Nc1ccccc1)c1ccc(Cl)cc1Cl	1.1*	3	4	-3	15*	8.0*	1	5	26*	1
CCOC(=O)[C@@]12CCCC=C1N(CCc1ccc(Cl)cc1)C(=O)[C@H]2CC(=O)NCc1ccccc1	-1	-2	.	2	1	-3	.	.	.	.
COc1ccc(-c2cc(-c3nnc(SCC(=O)NC4CCCCC4)n3N)[nH]n2)cc1	0	-2	.	-4	3	2	.	.	.	.
CSc1nc2ccc(NC(=O)c3ccccn3)cc2s1	1.3*	3.9*	-1	0	16*	10*	2	7.8*	17*	1
CCc1nc2ccccc2c(C(=O)Nc2ccc(C)cc2)c1C	-1	0	0	-3	0	0	.	.	.	.
COc1ccc2[nH]c3nc(SC(C)C)nnc3c2c1	1.5*	3.9*	1	-4	21*	14*	2	9.1*	9	1
Cc1c(-c2ccc(Br)cc2)nc2ccccn12	1.4*	4.0*	1	2	15*	8.4*	1	7.5*	15*	1
Brc1ccc(-c2noc(-c3ccccn3)n2)o1	1.4*	2	2	1	20*	10*	1	7.8*	21*	1
COc1ccc(O)c(C(=O)c2cnn(-c3ccccc3)c2)c1	0	1	0	0	5	4	.	.	.	.
O=C(CCc1nc(-c2ccccc2F)no1)NCCc1ccc(F)cc1	-1	1	.	-7	-2	1	.	.	.	.
Cc1cc2nc(-c3cccnc3SCC(=O)NCc3ccco3)[nH]c2cc1C	1.3*	2	-1	-1	14*	11*	1	9.1*	25*	1
O=C(/C=C\c1ccccc1)Nc1nccs1	0	3	1	-6	20*	8.4*	2	5	20*	1
CC(C)CN1C(=O)C[C@]2(C(=O)N(C)c3ccc(NS(=O)(=O)C4CCCCC4)cc32)C1c1ccccc1 (stereo not given in full)	-1	0	.	-5	3	-2	.	.	.	.
CCc1noc(C)c1C(=O)N(CC)CC(=O)Nc1ccccc1C(F)(F)F	-1	1	1	6	1	0	.	.	.	.
COc1ccc(CN[C@@H]2CC[C@@]34CCCN3C(=O)CCC[C@H]4C2)cc1OC	-1	.	.	-5	2	0	.	.	.	.
NC(=O)c1c(NC(=O)c2ccc(F)cc2)sc2c1CCC2	2.0*	2	2	0	15*	13*	1	12*	20*	1
